Where “and” joins values, the source holds several entries; their conditions need not be identical. Equal values may be shown once. Values without a mark were called inactive. Records with an inconclusive call do not appear. A call without a number means that no potency is given here. Calls of active or inactive are those of the source. Unless noted, calls follow the shape of the dose curve; as a rule, active = well fitted curve in the direction sought with a large enough effect in the repeat runs; inconclusive = weak or mixed curves; inactive = no such curve, though single readings can be large; an effect the other way counts as inactive or inconclusive.
Experiments:
[1] = qHTS assay for small molecule agonists of the p53 signaling pathway (AID 651631; calls by dose curve; also: nearly all actives have a fitted effect of over 15% in size; also: potency is read from the fitted curve at half-maximal effect)
Procedure, shortened: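 HCT-116 p53RE-bla reporter line, 16 h compound treatment at 37 °C, then fluorescence after 2 h with B/G FRET substrate.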

[2] = qHTS assay for small molecules that induce genotoxicity in human embryonic kidney cells expressing luciferase-tagged ATAD5 (AID 651632); also: nearly all actives have a fitted effect of over 15% in size
Procedure, shortened: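 ATAD5-luc HEK293T, 2,000 cells/well; cpd or DMSO pin-transferred; 16 hr, 37C/5% CO2; Amplite 30 min RT; luminescence.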

[3] = qHTS assay for small molecule agonists of the p53 signaling pathway - cell viability (AID 651633; calls by dose curve; also: nearly all actives have a fitted effect of over 30% in size; also: potency is read from the fitted curve at half-maximal effect)
Procedure, shortened: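 p53RE-bla cells, seeded at 4,000 per well and rested 5 h at 37 C/5% CO2, received compounds in DMSO for 16 h at 37 C. CellTiter-Glo was then added, and luminescence was read after 30 min at room temperature to gauge cytotoxicity.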

[4] = qHTS assay for small molecules that induce genotoxicity in human embryonic kidney cells expressing luciferase-tagged ATAD5 - cell viability (AID 651634; calls by dose curve; also: nearly all actives have a fitted effect of over 25% in size; also: potency is read from the fitted curve at half-maximal effect)
Procedure, shortened: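 Fluorescence from CellTiter-Fluor, reporting protease activity within live cells, served as the viability read-out. HEK293T cells carrying luciferase-tagged ATAD5 had been treated with compound for 15.5 hr at 37C.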

[5] = qHTS assay for small molecule disruptors of the mitochondrial membrane potential - cell viability (AID 720634; calls by dose curve; also: nearly all actives have a fitted effect of over 20% in size; also: potency is read from the fitted curve at half-maximal effect)
Procedure, shortened: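 Cells: HepG2, 2,000/well, attached overnight. Compound 1 hr, 37 C/5% CO2. +m-MPI dye, +CellTiter-Glo 30 min RT. Readout: luminescence (ATP).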

[6] = qHTS assay for small molecule disruptors of the mitochondrial membrane potential (AID 720635); also: potency is read from the fitted curve at half-maximal effect
Procedure, shortened: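 HepG2 cells (2,000/well) attached overnight at 37C, then took compound for 1 hr at 37C, 5% CO2. Mito-MPS dye was added for 30 min; fluorescence was read at 490/535 nm (monomers) and 540/590 nm (aggregates).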

[7] = qHTS assay to test for compound auto fluorescence at 590 nm (red) in HepG2 cells (AID 720674)
Procedure, shortened: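 Intrinsic compound fluorescence in the red window (Ex/Em 540/590 nm) is measured in attached HepG2 cells exposed for 1 hr, DMSO vehicle as baseline, benchmarked to Rose Bengal sodium.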

[8] = qHTS assay to test for compound auto fluorescence at 535 nm (green) in HepG2 cells (AID 720675)
[9] = qHTS assay to test for compound auto fluorescence at 460 nm (blue) in HEK293 cells (AID 720678)
Procedure, shortened: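 Intrinsic compound fluorescence is recorded in live HEK293 cultures after overnight incubation at 37C, 5% CO2, using excitation 405 nm and emission 460 nm. Values are referenced to triamterene.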

[10] = qHTS assay to test for compound auto fluorescence at 590 nm (red) in HEK293 cells (AID 720679)
Procedure, shortened: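 Red autofluorescence, HEK293 cells: 2,000 cells/well; attach 4-5 hr 37C; add 23 nL cpd or DMSO; incubate o/n 37C 5% CO2; read Ex540/Em590; Rose Bengal sodium reference.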

[11] = qHTS assay to test for compound auto fluorescence at 535 nm (green) in HEK293 cells (AID 720680)
[12] = qHTS assay to test for compound auto fluorescence at 535 nm (green) in HEK293 cell free culture (AID 720682)
Procedure, shortened: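 Steps: dispense DMEM/10% FBS into empty wells; pin in compound or DMSO; measure fluorescence at 485/535 nm. Values are fluorescein equivalents.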

[13] = qHTS assay to test for compound auto fluorescence at 590 nm (red) in HEK293 cell free culture (AID 720683)
Procedure, shortened: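 Tox21 10K library compounds were pinned into cell-free DMEM with 10% FBS and fluorescence was read at excitation 540 nm. Activity is expressed as Rose Bengal sodium equivalency.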

[14] = qHTS assay to test for compound auto fluorescence at 590 nm (red) in HepG2 cell free culture (AID 720684)
Procedure, shortened: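 Red fluorescence (540 nm excitation, 590 nm emission) was measured after compound transfer into cell-free MEM supplemented with 10% FBS. Values are equivalencies against Rose Bengal sodium.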

[15] = qHTS assay to test for compound auto fluorescence at 460 nm (blue) in HepG2 cell free culture (AID 720685)
Procedure, shortened: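 Compound (23 nL) or DMSO pinned into cell-free MEM with 10% FBS; blue fluorescence read at 405/460 nm excitation/emission, expressed as auto-fluorescence equivalency to triamterene.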

[16] = qHTS assay to test for compound auto fluorescence at 535 nm (green) in HepG2 cell free culture (AID 720686)
[17] = qHTS assay to test for compound auto fluorescence at 460 nm (blue) in HepG2 cells (AID 720687)
Procedure, shortened: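 Cells (2,000/well in MEM with 10% FBS) attached overnight at 37 C, then were exposed to compound or DMSO for 1 hr at 37 C, 5% CO2. Fluorescence read at Ex/Em 405/460 nm, expressed as triamterene-equivalent signal.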

[18] = qHTS assay to test for compound auto fluorescence at 460 nm (blue) in HEK293 cell free culture (AID 720681)
Procedure, shortened: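 Test compounds were pinned into cell-free culture medium (DMEM with 10% FBS) and fluorescence was read directly at Ex/Em 405/460 nm. Signals were expressed as fluorescence equivalents of triamterene, with DMSO vehicle as control.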

[19] = target: Glucocorticoid receptor (Homo sapiens) (UniProt P04150); experiment: qHTS assay to identify small molecule antagonists of the glucocorticoid receptor (GR) signaling pathway (AID 720692; active = well fitted inhibition curve with a large enough effect in the signal ratio in the repeat runs, not every such curve was filed as active; the % refers to the signal ratio; also: potency is read from the fitted curve at half-maximal effect)
Sequence of Glucocorticoid receptor (Homo sapiens) (P04150 whole entry, looked up): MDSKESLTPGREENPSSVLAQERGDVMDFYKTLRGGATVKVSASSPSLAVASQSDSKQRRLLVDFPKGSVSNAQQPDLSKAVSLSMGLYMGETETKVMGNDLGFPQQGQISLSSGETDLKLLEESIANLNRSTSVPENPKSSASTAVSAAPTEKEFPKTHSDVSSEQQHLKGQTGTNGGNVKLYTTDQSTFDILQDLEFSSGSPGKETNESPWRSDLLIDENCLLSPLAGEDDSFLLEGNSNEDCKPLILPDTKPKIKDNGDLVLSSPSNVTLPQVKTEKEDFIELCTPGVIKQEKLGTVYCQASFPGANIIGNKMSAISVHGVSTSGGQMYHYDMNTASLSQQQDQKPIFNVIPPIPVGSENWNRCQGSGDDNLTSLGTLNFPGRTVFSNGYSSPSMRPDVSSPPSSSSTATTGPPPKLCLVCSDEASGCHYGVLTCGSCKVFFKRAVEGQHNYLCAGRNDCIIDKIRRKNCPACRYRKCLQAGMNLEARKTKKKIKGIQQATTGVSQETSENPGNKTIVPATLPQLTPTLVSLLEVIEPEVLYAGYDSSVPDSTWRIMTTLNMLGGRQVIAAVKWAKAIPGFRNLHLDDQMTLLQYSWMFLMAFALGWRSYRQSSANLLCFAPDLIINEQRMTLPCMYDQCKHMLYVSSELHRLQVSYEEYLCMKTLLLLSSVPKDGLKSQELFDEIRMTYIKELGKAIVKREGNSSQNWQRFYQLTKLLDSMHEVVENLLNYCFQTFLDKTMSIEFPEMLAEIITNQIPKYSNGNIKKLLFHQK
Procedure, shortened: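 HeLa GR-bla cells; cmpd + dex 5 nM final, 18 h 37 C; LiveBLAzer B/G FRET substrate 2 h RT; fluorescence intensity read. Antagonist mode, qHTS.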

[20] = target: Glucocorticoid receptor (Homo sapiens) (UniProt P04150); experiment: qHTS assay to identify small molecule agonists of the glucocorticoid receptor (GR) signaling pathway (AID 720691; active = well fitted activation curve with a large enough effect in the signal ratio in the repeat runs, not every such curve was filed as active; the % refers to the signal ratio); conditions: GR-bla HeLa, beta-lactamase reporter ratio, 18 h; activation: at 62.4 µM (top of the series)
Procedure, shortened: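 Fluorescence intensity from LiveBLAzer B/G FRET substrate (2 h, room temperature) reports beta-lactamase expression driven by the glucocorticoid response element in GR-bla HeLa cells after 18 h compound exposure at 37 C.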

Row | Structure (SMILES) | Potency [1] | Potency [2] | Potency [3] | Potency [4] | Potency [5] | Potency [6] | Potency [7] | Potency [8] | Potency [9] | Potency [10] | Potency [11] | Potency [12] | Potency [13] | Potency [14] | Potency [15] | Potency [16] | Potency [17] | Potency [18] | Potency [19] | Potency [20]
1 | CCOC(=O)COc1ccc(C)cc1 | inactive | inactive | inactive | inactive | inactive | inactive | inactive | inactive | inactive | inactive | inactive | inactive | inactive | inactive | inactive | inactive | inactive | – | – | –
2 | C=CC(=C)CCC=C(C)C | inactive | inactive | inactive | inactive | inactive | – | inactive | inactive | inactive | inactive | inactive | – | inactive | inactive | inactive | inactive | inactive | inactive | inactive | –
3 | O=C(Nc1ccc(Cl)cc1)Nc1ccc(Cl)c(C(F)(F)F)c1 | 16.8 µM (active) | inactive | 26.6 µM (active) | 13.3 µM (active) | 1.5 µM (active) | 0.596 µM (active) | inactive | – | inactive | inactive | inactive | – | inactive | inactive | inactive | inactive | inactive | inactive | – | –
4 | CC1(C)C(=O)N(Br)C(=O)N1Br | inactive | inactive | inactive | inactive | inactive | inactive | inactive | inactive | – | inactive | inactive | – | inactive | inactive | inactive | inactive | inactive | – | inactive | inactive
5 | Cc1cn[nH]c1 | inactive | inactive | inactive | inactive | inactive | inactive | inactive | inactive | – | inactive | inactive | inactive | inactive | inactive | inactive | inactive | inactive | – | inactive | inactive
6 | O=C1OC(OC(=O)c2cccnc2Nc2cccc(C(F)(F)F)c2)c2ccccc21 (stereo not given) | inactive | inactive | inactive | inactive | inactive | 24.8 µM (active) | inactive | inactive | inactive | inactive | inactive | – | inactive | inactive | inactive | inactive | inactive | – | inactive | inactive
7 | O=C(c1ccccc1)c1cc(Cl)ccc1O | inactive | inactive | inactive | inactive | inactive | 25.9 µM (active) | inactive | inactive | – | inactive | inactive | inactive | inactive | inactive | inactive | inactive | inactive | inactive | inactive | inactive
8 | O=C(O)c1cccc(Cl)n1 | inactive | inactive | inactive | inactive | inactive | inactive | inactive | inactive | – | inactive | inactive | inactive | inactive | inactive | inactive | inactive | inactive | inactive | – | –
9 | Cn1cnc2ncnc(N)c21 | inactive | inactive | inactive | inactive | inactive | – | inactive | inactive | inactive | inactive | inactive | – | inactive | inactive | inactive | inactive | inactive | inactive | – | –
10 | COC(=O)CC(C)CCC=C(C)C (stereo not given) | – | inactive | inactive | inactive | inactive | inactive | inactive | inactive | inactive | inactive | inactive | inactive | inactive | inactive | inactive | inactive | inactive | inactive | inactive | inactive
11 | CCCCCCCCCCCCOC(=O)c1cc(O)c(O)c(O)c1 | 68.3 µM (active) and 61.1 µM (active) | – | 48.3 µM (active) and 48.6 µM (active) | 60.9 µM (active) and 13.7 µM (active) | 60.9 µM (active) and 54.5 µM (active) | 3.05 µM (active) and 4.33 µM (active) | inactive | inactive | inactive | inactive | – | inactive | inactive | inactive | inactive | inactive | inactive | inactive | – | –
12 | CC(=O)Oc1ccc(C2(c3ccc(OC(C)=O)cc3)C(=O)Nc3ccccc32)cc1 | 211 nM (active) and 237 nM (active) | inactive | 150 nM (active) and 266 nM (active) | inactive | – | – | inactive | inactive | inactive | inactive | inactive | inactive | inactive | inactive | inactive | inactive | inactive | – | 16.9 µM (active) and 26.8 µM (active) | inactive
13 | CCCCOC(=O)C(C)CC (stereo not given) | inactive | inactive | inactive | inactive | inactive | – | inactive | inactive | inactive | inactive | – | inactive | inactive | inactive | inactive | inactive | inactive | inactive | – | inactive
14 | O=C(NO)c1ccccc1 | 65.3 µM (active) | – | – | inactive | inactive | – | inactive | inactive | inactive | inactive | inactive | inactive | inactive | inactive | inactive | inactive | inactive | inactive | – | inactive
